From PubChem BioAssay
TDP1 cell noCPT = qHTS for Inhibitors of human tyrosyl-DNA phosphodiesterase 1 (TDP1): qHTS in cells in absence of CPT | DT40 Tdp1-/- hTDP1 cells, no CPT, ATP luminescence, 48 h | Potency, µM (titrated, usually from 46.2 µM), inactives show at the top dose activity change, negative = growth inhibition, most hits filed as inhibitors | hit rate 15% among 420,000; also: nearly all actives have a fitted effect of over 55% in size
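Camptothecin absent (DMSO only). Human TDP1-complemented DT40 knockout cells, 400 cells/well, 37 °C for minimum 48 hr; ATP measured via CellTiter-Glo, 30 min dark incubation, luminescence.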
TDP1 inh = TDP1 (human) enzyme inhibition | recombinant TDP1, AlphaScreen DNA substrate cleavage | Potency, µM (highest dose often 130 µM), for the others: at the top dose activity change, negative = inhibition, actives largely listed as inhibitors | hit rate 0.28% among 350,000 | AID 485290; also: nearly all actives have a fitted effect of over 40% in size
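E. coli-derived human Tdp1, 1 nM final. Cpd preinc 15 min RT; substrate 15 nM final, 5 min RT; AS bead mix 10 ug/ml final, 10 min RT. Signal loss = tyrosine-FITC cleavage. No-enzyme wells = max signal.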
TDP1 cell CPT = growth inhibition of DT40 Tdp1-/-;hTDP1 cells with camptothecin (screen for TDP1 inhibitors). chicken DT40 Tdp1-/-;hTDP1 cells + 20 nM CPT, ATP luminescence, 48 h. Potency, µM (doses to about 46.2 µM), for inactives: at the top dose activity change, negative = growth inhibition, most hits filed as inhibitors. hit rate 12% among 420,000; also: nearly all actives have a fitted effect of over 55% in size
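Cell growth measured by CellTiter-Glo luminescence after a minimum 48 h, 37 C compound exposure with 20 nM CPT in Tdp1-knockout DT40 cells stably expressing hTDP1, seeded 400/well; qHTS titration format.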
KAT2A inh = inhibitors of human GCN5L2 histone acetyltransferase; Q92830; GCN5L2 HAT assay, ThioGlo1 CoA-SH fluorescence; Potency, µM (top dose mostly 58.9 µM), for inactives: at the highest dose activity change, negative = inhibition, actives largely listed as inhibitors; hit rate 0.21% among 390,000; AID 504327
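Enzyme at 20nM final was mixed with library compounds for 15 min at room temperature. Peptide H3(1-25) at 75uM, acetyl-CoA at 70uM and ThioGlo1 at 50uM were then added. Plates were read immediately and after 20 min (Ex340nm/Em540nm).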
PLK1 PBD block = PLK1 (human) polo-box domain binding inhibition; P53350; Plk1 PBD binding of FITC phosphopeptide, fluorescence polarization; Potency, µM, without a hit: max response, negative = inhibition, actives largely listed as inhibitors; hit rate 2.8% among 360,000; AID 720504; also: series mostly up to about 57 µM; nearly all actives have a fitted effect of over 65% in size
Target sequence (P53350 whole entry, looked up, the tested form may be a part): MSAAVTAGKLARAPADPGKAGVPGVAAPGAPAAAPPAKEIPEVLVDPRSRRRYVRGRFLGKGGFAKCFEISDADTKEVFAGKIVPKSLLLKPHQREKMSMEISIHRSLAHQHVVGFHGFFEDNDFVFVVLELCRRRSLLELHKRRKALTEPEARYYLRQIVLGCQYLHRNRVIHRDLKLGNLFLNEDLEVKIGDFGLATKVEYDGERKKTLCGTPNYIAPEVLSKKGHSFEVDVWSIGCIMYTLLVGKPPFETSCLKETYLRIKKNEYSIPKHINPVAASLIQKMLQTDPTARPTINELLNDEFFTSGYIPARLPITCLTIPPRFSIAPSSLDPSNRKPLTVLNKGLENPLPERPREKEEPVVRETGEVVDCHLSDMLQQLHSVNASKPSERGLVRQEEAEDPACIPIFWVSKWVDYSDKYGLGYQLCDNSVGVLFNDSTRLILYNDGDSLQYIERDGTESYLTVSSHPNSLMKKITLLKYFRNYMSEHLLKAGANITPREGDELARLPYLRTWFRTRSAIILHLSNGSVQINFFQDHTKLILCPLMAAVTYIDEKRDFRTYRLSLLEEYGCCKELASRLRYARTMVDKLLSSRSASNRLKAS
VDR inh = vitamin D3 receptor (human) inhibition; P11473; AID 504847; VDR-SRC2-3 peptide fluorescence polarization, 2 h; Potency, µM, for inactives: max response, negative = inhibition, most hits filed as inhibitors; hit rate 0.93% among 400,000
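Two reagent solutions held at 4 deg C in the dark were dispensed, compounds pinned at 23 nl, and the mixture incubated 2 h at room temperature. Read-out: fluorescence polarization of VDR–SRC2-3 peptide binding.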
* = called active by the depositor; [ ] = dose if it differs, or a comment. This is a sample that favours compounds with a hit; in the whole collection about 18% have one here. Calls follow the shape of the dose curve; as a rule, active = well fitted curve in the direction sought with a large enough effect; inconclusive = small, poorly fitted or top-dose-only effect, or another doubt; inactive = no such curve, though single readings can be large; an effect the other way counts as inactive or inconclusive. % is scaled to controls: 0 for no effect and ±100 for the full control effect; potency is read from the fitted curve at half-maximal effect.

`Cc1ccc2nc3c(c(N)c2c1)CCN3c1ccccc1` gave TDP1 cell noCPT 18.4µM*, TDP1 inh -1.0%, TDP1 cell CPT 16.4µM*, KAT2A inh -9.8%, PLK1 PBD block -20.6% and VDR inh 10.3%.
`COc1ccc(N2C(=O)CS(=O)(=O)C23C(=O)N(Cc2ccc(F)cc2)c2ccc(C)cc23)cc1` (stereo not given) gave TDP1 cell noCPT 14.6µM*, TDP1 inh 7.4%, TDP1 cell CPT inconclusive, KAT2A inh 6.7% and VDR inh 17.7%.
`COc1ccc(NC(=O)c2ccc(CN3CCc4ccccc4C3)cc2)c(OC)c1` gave TDP1 cell noCPT inconclusive, TDP1 cell CPT 23.1µM*, KAT2A inh -7.0%, PLK1 PBD block 1.7% and VDR inh -10.5%.
COc1ccc(N2CCN(c3oc(/C=C/c4ccc(F)cc4)nc3C#N)CC2)cc1 was read as TDP1 cell noCPT 7.7%, TDP1 inh 0.0%, TDP1 cell CPT -2.3%, KAT2A inh 0.6% and VDR inh 8.4%.
`COc1ccc(C(=O)NC(c2ccc(Cl)cc2)c2cc(Cl)c3cccnc3c2O)cc1` (stereo not given) gave TDP1 cell noCPT 4.11µM*, TDP1 inh 10.4%, TDP1 cell CPT 3.66µM*, KAT2A inh 2.3% and VDR inh 6.9%.
`CN(CC(=O)Nc1ccccc1N1CCOCC1)S(=O)(=O)c1ccc(F)cc1` gave TDP1 cell noCPT 18.4µM*, TDP1 inh 3.1%, TDP1 cell CPT 18.4µM*, KAT2A inh inconclusive, PLK1 PBD block -12.8% and VDR inh 16.9%.
Screening COc1ccc(C(=O)C(=O)N2CCN(c3ccccc3F)CC2)cc1 returned TDP1 cell noCPT inconclusive, TDP1 cell CPT inconclusive and PLK1 PBD block -4.9%.
For Cc1cc(C)c(S(=O)(=O)Nc2ccc(Cl)cn2)c(C)c1 the results were TDP1 cell noCPT -3.8%, TDP1 cell CPT 27.4%, KAT2A inh -2.5%, PLK1 PBD block -10.9% and VDR inh -4.2%.
`COc1ccccc1CNC(=O)Cn1c(=O)ccc2cc(S(=O)(=O)N3CCC(C)CC3)ccc21` gave TDP1 cell noCPT inconclusive, TDP1 inh 2.2%, TDP1 cell CPT 23.1µM*, KAT2A inh -12.4% and VDR inh 5.5%.
`Cc1ccc(NC(=S)NCc2ccc3c(c2)cc(C)n3C)c(C)c1` gave TDP1 cell noCPT 23.1µM*, TDP1 inh 1.2%, TDP1 cell CPT 23.1µM*, KAT2A inh -7.9%, PLK1 PBD block 18.9µM* and VDR inh inconclusive.
For CN1CCN(c2nc3c(c(=O)[nH]c(=O)n3C)n2CCOc2ccccc2)CC1 the results were TDP1 cell noCPT inconclusive, TDP1 inh 2.3%, TDP1 cell CPT inconclusive, KAT2A inh 0.8%, PLK1 PBD block -12.7% and VDR inh -1.7%.
CC(Sc1nnc(NCc2ccccc2)s1)C(=O)Nc1ccc2c(c1)C(=O)c1ccccc1C2=O (stereo not given) was read as TDP1 cell noCPT 18.4µM*, TDP1 inh 5.1%, TDP1 cell CPT inconclusive, KAT2A inh -7.8%, PLK1 PBD block inconclusive and VDR inh 1.6%.
For CC(C)c1ccc(S(=O)(=O)NCc2ccc3c(c2)CCN3C(=O)c2ccccc2)cc1 the results were TDP1 cell noCPT 14.6µM*, TDP1 inh 5.4%, TDP1 cell CPT 23.1µM*, KAT2A inh -11.6% and VDR inh 3.5%.
Screening Nc1cc(N)[nH]c(=S)n1 returned TDP1 cell noCPT -8.3% and TDP1 cell CPT 0.9%.
COC(=O)C1=C(C)N(Cc2ccccc2)C(=NCc2cccc(C(F)(F)F)c2)N[C@H]1c1cccc(F)c1 was read as TDP1 cell noCPT 6.51µM*, TDP1 cell CPT 6.51µM*, KAT2A inh inconclusive, PLK1 PBD block -15.1% and VDR inh -2.9%.
For COc1ccc(-c2cn3c(n2)sc2cc(C(=O)NC4CCCCCC4)ccc23)cc1 the results were TDP1 cell noCPT 7.31µM*, TDP1 inh 0.0%, TDP1 cell CPT inconclusive, KAT2A inh -14.0% and VDR inh -3.6%.
For COc1ccc2[nH]c3c(c2c1)CCN1C(=O)N([C@@H](C)C(=O)NCCc2ccc(OC)c(OC)c2)C(=O)[C@]31C the results were TDP1 cell noCPT 14.6µM*, TDP1 cell CPT 23.1µM*, KAT2A inh -29.7%, PLK1 PBD block -9.3% and VDR inh -11.8%.
`COc1cccc(-c2nc(CS(=O)(=O)CC(=O)NCc3ccc(C)cc3)c(C)o2)c1` gave TDP1 cell noCPT inconclusive, TDP1 inh 5.8%, TDP1 cell CPT 23.1µM*, KAT2A inh -1.0% and VDR inh -11.6%.
Cc1ccc(CSc2ncc(Cl)c(C(=O)Nc3nnc(C)s3)n2)cc1 was read as TDP1 cell noCPT -19.9%, TDP1 inh 7.0%, TDP1 cell CPT -6.0%, KAT2A inh -3.2% and VDR inh 5.5%.
Screening Cc1ccc(CN2CCNC(=O)C2CC(=O)NCCCn2nnc3ccccc32)cc1 (stereo not given) returned TDP1 cell noCPT 3.9%, TDP1 cell CPT 4.7% and PLK1 PBD block -5.2%.
`Cc1[nH]c2ccccc2c1/C=C/c1cnc2ccccc2n1` gave TDP1 cell noCPT 12.6µM* and TDP1 cell CPT inconclusive.
Screening CC(=O)c1ccc(NC(=O)c2noc3c2CSc2ccccc2-3)cc1 returned TDP1 cell noCPT 9.2µM*, TDP1 inh 0.0%, TDP1 cell CPT 14.6µM*, KAT2A inh -3.4% and VDR inh 1.5%.
For COc1ccc(CCNC(=O)Nc2ccc3c(c2)c(=O)n(C)n3Cc2ccc(F)cc2)cc1OC the results were TDP1 cell noCPT inconclusive, TDP1 cell CPT inconclusive and PLK1 PBD block 3.0%.
Cc1ccc(OC(C)C(=O)Nc2ccccc2C(=O)NCc2cccnc2)cc1C (stereo not given) was read as TDP1 cell noCPT -28.5%, TDP1 inh 0.4%, TDP1 cell CPT inconclusive, KAT2A inh -8.2%, PLK1 PBD block 3.4% and VDR inh -21.3%.
`C=CCNC1=C(Cl)C(=O)N(Cc2ccccc2)C1=O` gave TDP1 cell noCPT -15.9%, TDP1 inh -4.9%, TDP1 cell CPT 1.7%, KAT2A inh -2.2%, PLK1 PBD block 0.0% and VDR inh 14.7%.
